Screening results deposited in PubChem BioAssay by National Center for Advancing Translational Sciences (NCATS).
Sampled rows, rich in hits. Any-hit rate of the full collection: about 11%.
G9a inh – blocks human histone lysine methyltransferase G9a; 8.8% of 350,000 active; Q96KQ7; G9a H3K9 monomethylation, AlphaScreen, 2 h; Potency, µM (titrated, usually from 102 µM), for the others: at the highest dose activity, negative = inhibition, usual class: inhibitors; note: % is set by controls: 0 for no effect and ±100 for the full control effect; nearly all actives have a fitted effect of over 75% in size
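Using a bead-based AlphaScreen, monomethylated H3K9 product from 2 h room-temperature reactions (G9a 20 nM, peptide 500 nM, SAM 20 uM) was detected with 0.5 ug/mL rabbit anti-H3K9me1 antibody.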
BAZ2B inh – blocks human BAZ2B. AID 504333. 4.4% of 360,000 active. AlphaScreen BAZ2B-H3K14Ac peptide displacement. Potency, µM (titrated, usually from 114 µM), for the others: at the top dose activity change, negative = inhibition, usual class: inhibitors. Q9UIF8; note: % is set by controls: 0 for no effect and ±100 for the full control effect; nearly all actives have a fitted effect of over 60% in size
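Compounds, titrated to a top concentration of 110 uM, were incubated 30 min at room temperature with preformed BAZ2B/acetyl-K14 H3 peptide complex (50 nM each). Proximity signal was measured by AlphaScreen after 20 min with beads.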
L3MBTL1 inh – blocks human L3MBTL1. Q9Y468. AlphaScreen L3MBTL1–H3K9me1 peptide binding. Potency, µM (doses to about 57.1 µM), inactives show at the highest dose activity, negative = inhibition, most hits filed as inhibitors. 0.66% of 230,000 active; note: % is set by controls: 0 for no effect and ±100 for the full control effect; nearly all actives have a fitted effect of over 60% in size
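First, the protein-peptide complex forms for 30 min at room temperature (L3MBTL1 50 nM, biotinylated H3K9me1 peptide 75 nM). Next, compounds are pin-transferred and incubated 30 min. Finally, AlphaScreen beads are added and read after 30 min.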
JMJD2A Tudor – blocks the human JMJD2A Tudor domain | AID 504339 | 4.4% of 390,000 active | Potency, µM (top dose mostly 114 µM), for the others: at the top dose activity change, negative = inhibition, hits mostly inhibitors | AlphaScreen JMJD2A-Tudor / H3K4me3 peptide binding | O75164; note: % is set by controls: 0 for no effect and ±100 for the full control effect; nearly all actives have a fitted effect of over 50% in size
HP1b chromo inh – inhibitors of HP1-beta chromodomain binding to methylated histone tails | P83916 | AlphaScreen HP1-beta / biotin-H3K9me3 peptide binding | Potency, µM (doses to about 114 µM), inactives show at the top dose activity change, negative = inhibition, most hits filed as inhibitors | 0.56% of 390,000 active | AID 540317; note: nearly all actives have a fitted effect of over 70% in size
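HP1-beta protein (50 nM final) preincubated 30 min at room temperature with biotinylated H3(1-18)K9me3 peptide (50 nM) in PBS pH 7.4, 0.01% Tween-20, then compound added for 30 min. AlphaScreen streptavidin donor/nickel chelate acceptor beads (10 ug/mL final), 30 min dark, luminescence read.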
* = called active by the depositor; ? = inconclusive; nt = no result given; [ ] = another dose, or the depositor's remark. Calls come from the whole dose curve; as a rule, active = well fitted inhibition curve with a large enough effect; inconclusive = small, poorly fitted or top-dose-only effect; inactive = no such curve, though single readings can be large or run the other way. Potency is the fitted concentration of half-maximal effect.

SMILES | G9a inh | BAZ2B inh | L3MBTL1 inh | JMJD2A Tudor | HP1b chromo inh
O=c1cc(CSc2ccccc2)[nH]c(=S)[nH]1 | ? | -10% | 8% | 89µM* | 50%
COc1ccc2c(CNC3CCC(C)CC3)c(C(=O)O)n(Cc3ccc(F)cc3)c2c1 (stereo not given) | -9%[59 µM] | -10% | nt | -7% | 25%
N#Cc1c2c(c(=S)n(-c3ccccc3)c1N)CCCC2 | 8.9µM* | ? | -10% | -21% | 1%
COc1ccc(C2Nc3ccccc3C(=O)N2c2ccccc2)cc1COc1ccc(NC(C)=O)cc1 (stereo not given) | nt | nt | nt | -15%[57.1 µM] | 2%[57 µM]
Cc1cc(C)c(NC(=O)CSc2n[nH]c(-c3ccccc3Cl)n2)c(C)c1 | -4%[59 µM] | 2% | nt | -10% | 17%[57 µM]
O=C(CN1CCN(c2ccccn2)CC1)N(c1ccccc1)c1ccc2ccccc2c1 | 50µM* | ? | ? | -19%[11.4 µM] | -36%
Nc1nc(CN2CCN(Cc3ccccc3)CC2)nc(N2CCCc3ccccc32)n1 | nt | ? | -20% | -21% | 14%
Cc1ccc2c(CC(=O)N(Cc3ccc(Cl)cc3)Cc3ccco3)coc2c1 | -16%[59 µM] | -5% | nt | 11% | 47%
O=C(CCCSc1nc2ccccc2s1)NCc1ccco1 | 79µM* | -1% | -3% | -11% | 0%
O=C1CSC(=S)N1/N=C/c1cc(Br)ccc1O | 10µM* | 5µM* | nt | nt | nt
COc1ccc(OC)c(NC(=O)Nc2ccccc2C)c1 | 9%[2.33 µM] | -21% | nt | -20% | 6%
CCOc1ccc(NC(=O)CN(C)C(=O)c2ccc(N3CCCCC3)c([N+](=O)[O-])c2)cc1OCC | 50µM* | ? | -3% | ? | -32%
S=c1[nH]nc(-c2ccccc2)n1/N=C/c1ccc(-c2ccccc2Cl)o1 | ? | -13% | -11% | ? | -15%
CCOC(=O)c1nnc(-c2ccc(C)cc2)nc1Sc1ccccc1Cl | ? | -27% | nt | ? | 0%
C/C(CC(=O)Nc1cc(C)ccn1)=N\NC(=O)c1cccc(C)c1 | 103%[59 µM] | 89µM* | nt | -12% | 18%
COC(=O)c1c(SC)nc2ccccc2c1OCc1cc(C)ccc1C | 169%[59 µM] | 282% | nt | 108% | 197%
CS(=O)(=O)Nc1nc2n(n1)C(c1ccccc1)C=C(c1ccc(Br)cc1)N2 (stereo not given) | ? | -1% | 5% | -16% | 86%
NC(=O)CSc1nnc(Cc2csc(Nc3ccccc3)n2)n1Cc1ccccc1 | 35µM* | 4% | -10% | ? | 19%
CC(c1ccc(F)cc1)n1cc(C(=O)NCCN(C)C)nn1 (stereo not given) | 45µM* | -36% | 9% | 4% | 55%
Cc1ccc(N2CCN(CC(O)COc3ccccc3)CC2)cc1 (stereo not given) | -19% | ? | 1% | -25% | 14%
CCOC(=O)c1c(NC(=O)c2cc(-c3ccc(OC)c(OC)c3)on2)sc2c1CCCC2 | 4µM* | 11% | nt | 0% | 51%
Cc1ccc2[nH]c(C)c(/C=C/c3cc[n+](C)cc3)c2c1 | -100% | ? | nt | -22% | -18%
FC(F)Sc1ccc(N=C2NN=C(c3ccc4c(c3)OCCO4)CS2)cc1 | nt | -7% | -12% | -23% | ?
CC1(C)CC(NC(=S)NCc2ccc3c(c2)OCO3)CC(C)(C)N1 | 40µM* | 56µM* | -2% | nt | nt
O=C(NCc1ccccc1Cl)C1CCCN(c2nc3ccccc3n3cccc23)C1 (stereo not given) | -44%[59 µM] | -24% | nt | -17% | 48%
SMILES | G9a inh | BAZ2B inh | L3MBTL1 inh | JMJD2A Tudor | HP1b chromo inh
O=S(=O)(NNc1ccc(F)cc1F)c1cccc(Cl)c1 | 1.3µM* | ? | nt | 10µM* | ?
COc1ccc(C2=NO[C@@H]3C(=O)N(c4cccc(C)c4C)C(=O)[C@H]23)cc1OC | 23%[59 µM] | 5% | nt | -20% | 20%
COc1ccc(-c2noc(-c3cccc(OC)c3OC)n2)cc1 | 27%[59 µM] | 77% | nt | 115% | 133%
COc1ccccc1NC(=O)Cc1nnc(SCC(=O)Nc2ccccc2F)n1C | 8%[59 µM] | 0% | nt | 11µM* | -14%
COc1ccc(NC(=S)NNC(=O)c2ccc(S(=O)(=O)N3CCOCC3)cc2)cc1 | 40µM* | -23% | 1% | -23% | -5%
O=C1c2ccccc2C(=O)N1CCc1csc(NNc2nc(CCN3C(=O)c4ccccc4C3=O)cs2)n1 | ? | 35µM* | nt | ? | -12%
CC(/C=C/c1ccco1)=N\NC(=O)c1cc(C)[nH]n1 | 50µM* | -9% | ? | -26% | 14%
CCCCc1c(O)nc(N2CCN(Cc3ccccc3)CC2)[nH]c1=O | 40µM* | 7% | 3% | -24% | 10%
Cc1cc(-c2n[nH]c(=S)o2)c(C)n1-c1ccccc1 | 4µM* | ? | -16% | ? | -12%
Oc1cc2ccccc2cc1-c1n[nH]c(=S)o1 | 4µM* | ? | -7% | -23% | 6%
CCOC(=O)c1n[nH]n(-c2cc(Cl)cc(Cl)c2)c1=O | 3% | 12% | ? | 7% | 43%
O=C(NCCCN1CCCC1=O)c1c(O)nc2sccn2c1=O | -8% | -34% | 4% | 35µM* | 10%
Cc1ccccc1OCC(O)CN1CCN(C)CC1 (stereo not given) | 50µM* | ? | -5% | -27% | 20%
CC1(OC(=O)c2cccs2)C(=O)C=C2C=C3CCCN3C=C2C1=O (stereo not given) | -37%[59 µM] | 45µM* | nt | 56µM* | ?
CCOC(=O)C1=C(SCC)c2cc3c(n2C1=O)CCCC3 | 7.9µM* | 10µM* | 25µM* | 35µM* | ?
CC(C)(C)C(=O)N1CCN(c2ccc(NC(=O)c3ccco3)cc2)CC1 | 5% | -14% | nt | -8% | 0%
CCC1CCCCN1Cc1ccc(OC)c(C)c1 (stereo not given) | 50µM* | 56µM* | nt | 7.1µM* | ?
CC(=O)c1ccc(NC(=O)CSc2nnc(Cc3cccn3C)n2-c2ccc(F)cc2)cc1 | 50µM* | 50µM* | nt | ? | -8%
CC(=O)c1cc2c(s1)c1cnn(Cc3ccccc3F)c(=O)c1n2C | nt | nt | nt | -15% | nt
COc1cc(C(CCN2CCCC(C)C2)c2c(OC)cc(OC)c3c2OC(=O)CC3c2ccc(N(C)C)cc2)cc(OC)c1OC (stereo not given) | ? | 14µM* | nt | 16µM* | ?
CCCCSCCCNC(=O)c1c[nH]c2ccc(S(=O)(=O)Nc3cccc(OC)c3)cc2c1=O | -7%[59 µM] | 2% | nt | -9% | 37%
COCCn1c(=O)c(-c2ccccc2)nc2cnc(Nc3cccc(OC)c3)nc21 | -4%[0.501 µM] | nt | nt | nt | nt
